Tests used:
[1] = tested on: CHO; assay: % viability of CHO cells (MTT); higher = less toxic; settings: 48 h
Summary of the method: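 CHO cells were seeded at 10^6 cells/well in 200 µL and left overnight to attach. The medium was then replaced with fresh medium containing compound at 2 or 20 µM for 48 h. Survival was read colorimetrically with the tetrazolium (MTT) assay. Percent viability was expressed relative to untreated cells.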

[2] = tested on: HepG2-A16-CD81; assay: % inhibition of HepG2 viability (CellTiter-Glo); higher = more toxic; settings: 5 µM
[3] = tested on: Plasmodium falciparum NF54 stage IV/V gametocytes; assay: % inhibition of gametocyte viability (PrestoBlue); higher = more inhibition; settings: 48 h
Summary of the method: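 Stage IV/V NF54 gametocytes (2% gametocytaemia, 5% haematocrit, 100 µL/well) were exposed to compound at 1 or 5 µM. Incubation was 48 h at 37 °C, stationary and hypoxic, followed by 10 µL PrestoBlue for 2 h. Fluorescence at 612 nm was read on 70 µL of transferred supernatant. Percent inhibition of gametocyte viability was normalised to DMSO and kill controls from a single run.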

[4] = tested on: Plasmodium falciparum NF54 asexual blood stage; assay: % inhibition of asexual blood stage proliferation (pLDH); higher = more inhibition; settings: 72 h
Summary of the method: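 Plasmodium falciparum NF54 ring-stage cultures (1% haematocrit, 2% parasitaemia) were exposed to compound at 2 or 20 µM in 96-well plates. Incubation was 72 h at 37 °C under 4% CO2, 3% O2 and 93% N2. Survival was read colorimetrically at 620 nm with the parasite lactate dehydrogenase assay. Percent inhibition of asexual proliferation was normalised to DMSO and kill controls, and the screen was run on two separate occasions.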

[5] = tested on: Plasmodium falciparum NF54 stage IV/V gametocytes; assay: % inhibition of gametocyte viability (ATP bioluminescence); higher = more inhibition; settings: 24 h
Summary of the method: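 In 96-well plates, compound at 1 or 5 µM was added to 30,000 density-gradient-enriched stage IV/V NF54 gametocytes per well and incubated for 24 h at 37 °C. ATP readout used the Promega BacTiter Glo bioluminescence system. Percent inhibition of gametocyte viability comes from a single run, normalised to control wells.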

[6] = tested on: Plasmodium falciparum NF54 stage IV/V gametocytes; assay: % inhibition of gametocyte viability (luciferase reporter); higher = more inhibition; settings: 48 h
Summary of the method: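 Percent inhibition was normalised to controls from a single run. Stage IV/V gametocytes of the NF54-Pfs16-GFP-Luc line, at 2% gametocytaemia and 2% haematocrit, were exposed to compound at 1 or 5 µM for 48 h at 37 °C under stationary, hypoxic conditions. Luminescence was then read from 30 µL lysate mixed with 30 µL Promega luciferin substrate on a GloMax-Multi+ reader with 10 s integration.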

[7] = tested on: Plasmodium berghei ANKA liver stage in HepG2-A16-CD81; assay: % inhibition of liver stage parasite viability (luciferase); higher = more inhibition; settings: 5 µM; 48 h
Procedure: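 Single-concentration screen of the MMV Pandemic Response Box. P. falciparum NF54 asexual blood stages: pLDH assay, 72 h at 37 °C, 2 and 20 µM, n=2. Stage IV/V gametocytes (NF54): luciferase reporter (NF54-Pfs16-GFP-Luc, 48 h), ATP bioluminescence (24 h) and PrestoBlue (48 h) at 1 and 5 µM, n=1. P. berghei liver stage (luciferase in HepG2-A16-CD81, 48 h post infection) at 5 µM, n=4. All normalised to DMSO and kill controls as % inhibition.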
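Wherever % inhibition of HepG2 viability (CellTiter-Glo) is given: HepG2-A16-CD81 hepatoma cells plated as in the liver-stage assay but without sporozoites, with DMSO wells as negative and 25 µM puromycin as positive control.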

Row | SMILES | % viability of CHO cells ([1]; 2 µM) | % viability of CHO cells ([1]; 20 µM) | % inhibition of HepG2 viability [2] | % inhibition of gametocyte viability ([3]; 1 µM) | % inhibition of gametocyte viability ([3]; 5 µM) | % inhibition of asexual blood stage proliferation ([4]; 2 µM) | % inhibition of asexual blood stage proliferation ([4]; 20 µM) | % inhibition of gametocyte viability ([5]; 1 µM) | % inhibition of gametocyte viability ([5]; 5 µM) | % inhibition of gametocyte viability ([6]; 1 µM) | % inhibition of gametocyte viability ([6]; 5 µM) | % inhibition of liver stage parasite viability [7]
1 | O=C(NCCN1CCCCC1)c1cccc(C(F)(F)F)c1 | 96.7% | -13% | 1.19% | < 0% | < 0% | 16.9% | 78.6% | < 0% | 2.48% | 12.3% | < 0% | 20.2%
2 | CCNC(=O)Nc1cc2c(-c3ccnc(C)c3)ccc(CNC(=O)OC)c2cn1 | 92.8% | 58.1% | 5.56% | < 0% | 27.4% | 0.638% | 33.7% | < 0% | < 0% | < 0% | 5.9% | 25.9%
3 | COC(=O)Nc1nc2c(C)cccc2[nH]1 | 101% | 86.1% | -1.33% | < 0% | < 0% | -2.03% | -14% | < 0% | < 0% | < 0% | < 0% | 3.06%
4 | O=C(O)c1sccc1S(=O)(=O)n1ccc2cc(Br)ccc21 | 93.4% | 97.8% | -1.44% | 12.3% | 30.7% | 49.8% | 84.9% | < 0% | < 0% | < 0% | < 0% | 8.54%
5 | C[C@H]1CC[C@@]2(O)C(C)(C)[C@@H]3CC[C@@]2(C)[C@H]1C3 | 119% | 112% | -2.52% | < 0% | < 0% | 7.01% | 18.1% | < 0% | < 0% | < 0% | < 0% | 29.2%
6 | CCCCC(CC)CNC(=N)NC(=N)NCCCCCCNC(=N)NC(=N)NCC(CC)CCCC (stereo not drawn) | 101% | 124% | 57.5% | 44.5% | 79.2% | 92.1% | 87.5% | 66.4% | 93.8% | 98.7% | 100% | 74%
7 | O[C@@](Cn1cnnn1)(c1ccc(F)cc1F)C(F)(F)c1ccc(-c2ccc(OCC(F)(F)F)cc2)cn1 | 92.3% | 95.9% | 13% | 1.61% | 22.4% | 7.2% | 82.5% | < 0% | 25.9% | < 0% | 3.57% | 40%
8 | CCCCSc1nc(N)c2[nH]c(=O)c(=O)n(Cc3ccccc3)c2n1 | 114% | 55.2% | 4.02% | 1.71% | 21.9% | 14.9% | 14.6% | < 0% | < 0% | < 0% | < 0% | -9.6%
9 | OC[C@@H]1CC[C@H](n2cnc3c(O)ncnc32)O1 | 119% | 114% | -1.26% | 1.35% | 4.95% | 47.1% | 26.7% | < 0% | < 0% | 0.0967% | < 0% | 18.8%
10 | COc1c(F)c(F)cc2c(=O)c(C(=O)O)cn(C3CC3)c12 | 82.2% | 80.7% | 3.68% | 16.8% | 16.9% | 20.8% | 56.5% | < 0% | < 0% | < 0% | < 0% | 15.1%
11 | CCc1cc(CCC(=O)Nc2ccccc2O)c(=O)[nH]c1C | 90.7% | 106% | 0.672% | 5.05% | 16.3% | -8.67% | 47.7% | < 0% | < 0% | < 0% | < 0% | 17.8%
12 | CNCC(=O)OCc1cccnc1N(C)C(=O)OC(C)[n+]1cnn(C[C@](O)(c2cc(F)ccc2F)[C@@H](C)c2nc(-c3ccc(C#N)cc3)cs2)c1 (stereo partly drawn) | 94.9% | 98.8% | 14.7% | 8.15% | 23.3% | 0.721% | 37.7% | < 0% | < 0% | < 0% | < 0% | 29.6%
13 | [N-]=[N+]=N[C@H]1C[C@H](n2ccc(=O)[nH]c2=O)O[C@@H]1CO | 109% | 102% | -1.43% | 6.88% | 16.8% | -15.7% | 43.2% | 3% | < 0% | 11.1% | < 0% | -3.95%
14 | CN1CCN(c2ccc3[nH]c(-c4ccc5[nH]c(-c6ccc(O)cc6)nc5c4)nc3c2)CC1 | 106% | 115% | 18.2% | < 0% | < 0% | 82.9% | 80.9% | < 0% | < 0% | < 0% | 20.9% | -6.69%
15 | Oc1cc(-c2cccc3ccccc23)[nH]n1 | 109% | 68.8% | 2.56% | 4.17% | 26.7% | 3.8% | -4.8% | < 0% | < 0% | < 0% | < 0% | 45.4%
16 | CNC(=O)C1O[C@@H](n2cnc3c(NCc4cccc(I)c4)nc(Cl)nc32)[C@H](O)[C@@H]1O (stereo partly drawn) | 97.5% | 132% | -10.3% | 12.5% | 24.1% | 33.8% | 63% | < 0% | < 0% | < 0% | < 0% | 19.8%
17 | O=c1[nH]c(=O)n(Cc2cccc(Oc3ccccc3)c2)cc1Nc1ccccc1 | 116% | 65.4% | 7.38% | < 0% | < 0% | -152% | 47.8% | < 0% | < 0% | < 0% | < 0% | -3.63%
18 | CC(C)(C)c1cc(CCC(=O)N2CCC2)cc(C(C)(C)C)c1O | 94.2% | 74.4% | 0.292% | < 0% | < 0% | 4.95% | 69.6% | < 0% | < 0% | < 0% | < 0% | 21.9%
19 | O=C1CCC(N2C(=O)c3ccccc3C2=O)C(=O)N1 (stereo not drawn) | 129% | 120% | -2.75% | < 0% | < 0% | 30.6% | 69.3% | < 0% | < 0% | 0.963% | 6.01% | 25.6%
